Hits are enriched below; roughly 10% of the tested compounds scored in any of these assays.
Lamin A splicing = modulators of lamin A splicing | HeLa LMNA splicing GFP/RFP minigene ratio, 48 h | Potency, µM (series often up to 46.1 µM), usual class: inhibitors | 200,000 tested, 0.01% active; active = well fitted inhibition curve with a large enough effect in the signal ratio, with a control signal flat, not every such curve was filed as active; inconclusive = small, poorly fitted or top-dose-only effect, or effect the other way, or a change in a side signal; the % refers to the signal ratio
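Read-out is the ratio of GFP to DsRed2 object intensity, acquired by 488 nm laser-scanning cytometry on HeLa lamin A-EGFP minigene reporter cells. Compound incubation 48 hrs at 37 °C in Opti-MEM with 2% FBS; DMSO 0.5% final.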
HPGD block = inhibitors of human 15-hydroxyprostaglandin dehydrogenase (HPGD) | purified HPGD, NADH fluorescence kinetic, PGE2 substrate | Potency, µM, most hits filed as inhibitors | AID 894 | 150,000 tested, 4.3% active | P15428
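20 nM HPGD preincubated 15 min at room temperature with compound in 50 mM Tris-HCl pH 8, 0.01% Tween 20. Started with 1 mM NAD+ and 30 uM prostaglandin E2; NADH fluorescence (360/450 nm) read 5 times over 30-s intervals, last minus first.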
KinaseGlo FLuc = Kinase-Glo luciferase inhibition (counter-screen). Q27757. Kinase-Glo luciferase, ATP luminescence, 8 min. Potency, µM (doses to about 38.3 µM), hits mostly inhibitors. 200,000 tested, 0.28% active. AID 1379; active = well fitted inhibition curve with a large enough effect; inconclusive = small, poorly fitted or top-dose-only effect; also: nearly all actives have a fitted effect of over 60% in size
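Luminescence was the read-out, taken after 8-minute incubation at ambient temperature. Luciferase turned over luciferin with 10 uM ATP in imidazole pH 7.2 buffer containing KCl, MgCl2, Tween 20 and BSA.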
PNC inhibitor = perinucleolar compartment assembly inhibition | PC3M PTB-GFP, PNC prevalence imaging, 16 h; active compounds read low | activity change (PNC), negative = inhibition, % at 10 µM | 140,000 tested, 3.1% active | AID 2417;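 active = readout at or below -70, meaning at least 70% loss of cells showing the perinucleolar compartment, a nuclear body marking cancer cells; inconclusive = readout between -30 and a set limit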
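Read-out is percentage of cells bearing a perinucleolar compartment, from automated 20x imaging of fixed, Hoechst-stained PC3M PTB-GFP cells. Cells were seeded 4 h, then exposed 16 h to compound (23 nl of library stock) in duplicate plates.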
ALDH1A1 block = ALDH1A1 (human) enzyme inhibition. Purified ALDH1A1, NADH fluorescence, propionaldehyde substrate. P00352. AID 1030. 220,000 tested, 7.3% active. Potency, µM (titrated, usually from 75.3 µM), actives largely listed as inhibitors
Target sequence (P00352 whole entry, looked up): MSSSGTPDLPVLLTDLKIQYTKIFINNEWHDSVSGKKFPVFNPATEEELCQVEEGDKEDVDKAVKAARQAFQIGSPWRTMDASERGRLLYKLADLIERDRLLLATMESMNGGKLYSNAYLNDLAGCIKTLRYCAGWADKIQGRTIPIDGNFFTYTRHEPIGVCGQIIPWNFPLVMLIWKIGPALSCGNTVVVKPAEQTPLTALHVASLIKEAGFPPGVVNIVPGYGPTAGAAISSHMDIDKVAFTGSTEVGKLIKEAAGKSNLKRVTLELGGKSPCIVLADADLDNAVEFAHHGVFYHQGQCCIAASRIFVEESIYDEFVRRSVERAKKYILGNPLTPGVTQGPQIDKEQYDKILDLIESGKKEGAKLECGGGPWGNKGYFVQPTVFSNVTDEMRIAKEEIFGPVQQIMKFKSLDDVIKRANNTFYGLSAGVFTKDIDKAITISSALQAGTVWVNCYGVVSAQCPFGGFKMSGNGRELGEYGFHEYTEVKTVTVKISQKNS
IMPase inh = membrane-permeable compound that blocks inositol monophosphatase. CHO-M1 cells, IP1 accumulation, HTRF TR-FRET ratio. inhibition (IP1 accumulation), % at 46.1 µM. 120,000 tested, under 10 active. AID 901; active = well fitted curve in the direction sought with a large enough effect in the signal ratio, not every such curve was filed as active; inconclusive = small, poorly fitted or top-dose-only effect, or a change in a side signal; inactive = no such curve, though single readings can be large or run the other way; the % refers to the signal ratio;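 also: cells stimulated with carbachol in lithium chloride buffer; higher means more IMPase inhibition seen as more IP1 and lower FRET ratio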
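Carbachol-driven Gq signalling in CHO-M1 cells (2000/well) generates IP1. Compounds that block IMPase raise IP1 and so reduce the FRET signal from Eu-anti-IP1 and d2-IP1 after a 10 min room-temperature lysis.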
Numbers stand for hits; [ ] = remark or other dose. Unless noted, calls follow the shape of the dose curve; as a rule, active = well fitted inhibition curve with a large enough effect (not every such curve was filed as active); inconclusive = small, poorly fitted or top-dose-only effect, or another doubt; inactive = no such curve, though single readings can be large or run the other way.

Screening N#Cc1ccccc1-c1cncnc1NCc1cccnc1 returned Lamin A splicing inactive, HPGD block inconclusive, KinaseGlo FLuc inactive and ALDH1A1 block 28.2µM.
For CCOc1cc(C(=O)CCC(=O)OCC(=O)N2c3ccccc3NC(=O)C2(C)C)ccc1O the results were Lamin A splicing inactive, HPGD block inactive, KinaseGlo FLuc inactive, PNC inhibitor inactive, ALDH1A1 block 14µM and IMPase inh inactive.
For CC(=O)Nc1ccc(S(=O)(=O)N2CCc3nc(COc4ccccc4)c4c(c3C2)CO[C@@H](C)C4)cc1 the results were Lamin A splicing inactive[9.22 µM], HPGD block inactive, KinaseGlo FLuc inactive[7.66 µM] and ALDH1A1 block inactive[13.5 µM].
For CC(=O)c1cccc(NC(=O)C2CC(=O)N(c3cccc(C)c3C)C2)c1 (centres undefined) the results were Lamin A splicing inactive, HPGD block inactive, KinaseGlo FLuc inactive, PNC inhibitor inactive, ALDH1A1 block 5.01µM and IMPase inh inactive.
Cc1cc(Cl)ccc1OCC(=O)NC1CCCC1 was read as Lamin A splicing inconclusive, HPGD block 14µM, KinaseGlo FLuc inactive, PNC inhibitor inactive, ALDH1A1 block inactive and IMPase inh inactive.
For CC1CCC2C(=O)N3C(CCC(C)[C@H]3c3ccccc3Br)C(=O)N2C1c1ccccc1Br (some centres undefined) the results were ALDH1A1 block inactive[13.5 µM].
`Cc1cccc(NC(=O)CSc2nc(-c3ccccc3)cc(=O)[nH]2)c1C` gave Lamin A splicing inactive.
Screening C[n+]1cc[nH]c1SCC(=O)c1ccc(Cl)cc1 returned KinaseGlo FLuc inactive and ALDH1A1 block 19µM.
COc1ccc(CCNC(=O)c2ccc(CNS(=O)(=O)c3cccc(Cl)c3)cc2)cc1OC was read as Lamin A splicing inconclusive, HPGD block inactive, KinaseGlo FLuc inactive, PNC inhibitor inconclusive, ALDH1A1 block 3.5µM and IMPase inh inactive.
`COc1ccccc1N1CCN(C(=O)c2cc(S(=O)(=O)N3CCC(C)CC3)cn2C)CC1` gave Lamin A splicing inactive.
`S=C1NC2=C(CCC/C2=C\c2ccccc2)C(c2ccccc2)N1` (centres undefined) gave Lamin A splicing inconclusive, HPGD block 22µM, KinaseGlo FLuc inactive, PNC inhibitor inactive and ALDH1A1 block 0.63µM.
`O=C(OCC(=O)N1CCc2ccccc21)c1ccc[n+]([O-])c1` gave Lamin A splicing inactive, HPGD block inactive, KinaseGlo FLuc inactive, PNC inhibitor inactive, ALDH1A1 block inactive and IMPase inh inactive.
`Nc1ncnc2c1ncn2[C@@H]1CCCO1` gave IMPase inh inactive.
Screening COc1ccc(NS(=O)(=O)c2cccc(C(=O)N/N=C(\C)c3ccncc3)c2)cc1 returned Lamin A splicing inconclusive, HPGD block inactive, KinaseGlo FLuc inactive, PNC inhibitor -91 and ALDH1A1 block inconclusive.
Screening O=C(O)C1OC(Oc2cc3oc(-c4ccccc4)cc(=O)c3c(O)c2O)C(O)C(O)C1O (centres undefined) returned Lamin A splicing inconclusive, HPGD block 4.47µM, KinaseGlo FLuc inactive, PNC inhibitor inconclusive and ALDH1A1 block inconclusive.
`COc1ccc(C(=O)Nn2c(SCC(=O)c3ccc(Cl)cc3)nc3ccccc3c2=O)cc1` gave Lamin A splicing inactive, HPGD block inactive, KinaseGlo FLuc inactive, PNC inhibitor inactive, ALDH1A1 block inconclusive and IMPase inh inactive.
Screening CCn1c(SCC(=O)Nc2nccs2)nnc1-c1cc2cccc(OC)c2o1 returned Lamin A splicing inactive, HPGD block inactive, KinaseGlo FLuc inactive, PNC inhibitor inactive, ALDH1A1 block inactive and IMPase inh inactive.
Screening Cc1c(C(=O)Nc2ccc(-n3c(C)nc4ccccc4c3=O)cc2)cccc1[N+](=O)[O-] returned Lamin A splicing inactive.

Screening results from PubChem BioAssay.
